Hedgehog inh: blocks Sonic Hedgehog signaling; 22,000 compounds, 2.1% hits; inhibition, % (concentration not given with the values); Shh-LIGHT2 Gli-luciferase reporter, 30 h;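 active means mean inhibition across valid replicates above about 65%, limit read from the data; inconclusive means mean under the limit, yet half or more replicates past it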;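 further: pathway switched on by Shh-conditioned medium diluted 1 in 25 in low serum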
MITF inhib: MITF inhibition; TRPM1 promoter luciferase, luminescence, 24 h; inhibition, % (concentration not given with the values); 37,000 compounds, 0.28% hits; AID 2240; in the data active means inhibition above about 85%; inconclusive means no clear call, values can overlap the other calls; inactive means below about 68%;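 further: human melanocyte line stably carrying TRPM1 promoter luciferase reporter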
A number is an active result; n = inactive; u = inconclusive; x = not tested or not shown; ! = not confirmed by another sample. Many of the other results were omitted from the sample, so hits are more common in it than they were.

SMILES	Hedgehog inh	MITF inhib
Cc1noc(C)c1S(=O)(=O)N(C)C[C@H]1Oc2ccc(NC(=O)C3CC3)cc2CC(=O)N([C@H](C)CO)C[C@H]1C	n	n
O=c1c(Cc2ccccc2OCc2ccccc2)coc2ccccc12	93.0	n
Cc1sc(NC(=O)c2ccccc2)c(C(=O)N2CCCCC2)c1C	n	n
C[C@@H]1CC[C@]2(C(=O)O)CC[C@]3(C)C(=CCC4[C@@]5(C)CC[C@@H](O)[C@](C)(C(=O)O)C5CC[C@]43C)C2[C@H]1C (stereo partly drawn)	n	n
CC(C)NS(=O)(=O)c1ccc(OCC(=O)O)c(Cl)c1	x	n
C[C@H](CO)N1C[C@H](C)[C@H](CN(C)C(=O)NC2CCCCC2)Oc2c(NS(=O)(=O)c3cccs3)cccc2C1=O	67.8	n
Nc1nc(Cl)nc2c1ncn2C1C[C@@H](O)C(CO)O1 (stereo partly drawn)	72	n
Cc1ccccc1-c1nnc(SCC(=O)Nc2ccc(Oc3ccccc3)cc2)n1C	x	n
CC(C)(C)c1ccc(N2C(=O)CCC2=O)cc1	n	n
C[C@@H]1CN([C@H](C)CO)C(=O)c2cccc(NC(=O)C3CC3)c2O[C@H]1CN(C)S(=O)(=O)c1ccc(Cl)cc1	n	n
COc1ccc([N+](=O)[O-])cc1NC(=O)COc1ccc(C(C)(C)C)cc1Br	x	89
O=c1c2ccccc2c(C=Nc2cccc(C(F)(F)F)c2)c(O)n1-c1ccccc1	n	n
CS(=O)c1sc(C(=O)OCc2ccccc2)c2c1C(=O)CC(C)(C)C2 (stereo not drawn)	x	n
C[C@H]1CN([C@@H](C)CO)C(=O)c2cccc(NS(=O)(=O)c3ccc(F)cc3)c2O[C@H]1CN(C)Cc1ccc(Cl)c(Cl)c1	n	n
C[C@@H]1CN([C@@H](C)CO)C(=O)c2cccc(NC(=O)Nc3ccc4c(c3)OCO4)c2O[C@H]1CN(C)S(=O)(=O)c1ccc(F)cc1	n	n
O=C(CC(=O)c1ccc(O)cc1)OC[C@H]1O[C@@H](Oc2ccc(O)cc2)[C@H](OC(=O)c2ccc(O)cc2)[C@@H](O)[C@@H]1O	n	x
Cc1cc(C)c2c(c1C(=O)Nc1cccc(C(F)(F)F)c1)CC(C)(C)C2=O	86	n
COc1ccc(OC)c(NC(=O)COc2ccc(C(=O)Nc3ccc(Cl)cc3)cc2)c1	x	n
CN1C(=O)c2cccc(NC(=O)C3COc4ccccc4O3)c2C1=O (stereo not drawn)	x	n
Cc1ccc(S(=O)(=O)N(C)C[C@H]2Oc3c(NC(=O)Nc4ccc5c(c4)OCO5)cccc3C(=O)N([C@H](C)CO)C[C@H]2C)cc1	n	n
C[C@@H]1CN([C@H](C)CO)C(=O)c2cccc(NC(=O)C3CCCCC3)c2O[C@H]1CN(C)S(=O)(=O)c1ccc(F)cc1	n	n
CC1(C)CC[C@]2(C(=O)O)CC[C@]3(C)C(=CCC4[C@@]5(C)CC[C@H](O[C@@H]6OC[C@H](O)[C@H](O)[C@H]6O)[C@@](C)(CO)C5CC[C@]43C)C2C1 (stereo partly drawn)	79	n
Cc1cc(=O)n2c3ccccc3n(CC(O)Cn3ccnc3)c2c1C#N (stereo not drawn)	x	n
CC(Oc1ccccc1)C(=O)Nc1cc([N+](=O)[O-])ccc1O (stereo not drawn)	x	100
O=C(O)CC(c1ccc(F)cc1)c1ccco1 (stereo not drawn)	x	n
SMILES	Hedgehog inh	MITF inhib
C[C@H]1CN([C@@H](C)CO)C(=O)c2cccc(NC(=O)C3CCOCC3)c2O[C@H]1CN(C)S(=O)(=O)c1ccc(Cl)cc1	84	n
N#Cc1c(SCC(=O)c2ccc(F)cc2)nsc1SCC(=O)c1ccc(F)cc1	81	n
C(=Nc1ccc2ccccc2c1)Nc1ccc2ccccc2c1	n	n
O=C(O)c1ccc(CNC(=O)c2cccnc2C(=O)O)cc1	x	n
C[C@H](CO)N1C[C@H](C)[C@@H](CN(C)S(=O)(=O)c2ccc(Cl)cc2)Oc2c(NC(=O)c3ccc(-c4nccs4)cc3)cccc2C1=O	n	n
CC(C)n1c(-c2ccccc2)nc2ccccc21	n	n
COc1ccccc1N1CCN(CCCCNC(=O)c2ccc(-c3ccc(C(C)=O)cc3)cc2)CC1	92	n
C[C@H]1CN([C@@H](C)CO)C(=O)c2cccc(NC(=O)C3CC3)c2O[C@H]1CN(C)S(=O)(=O)c1ccc(Cl)cc1	89.7	n
CO[C@@]12[C@@H]3NC3CN1C1=C(C(=O)C(N)=C(C)C1=O)[C@@H]2COC(N)=O (stereo partly drawn)	67	n
C[C@H](CO)N1C[C@H](C)[C@H](CN(C)S(=O)(=O)c2ccc(Cl)cc2)Oc2c(NC(=O)c3ccc(-c4nccs4)cc3)cccc2C1=O	94.6	n
O=C(CCCCCN1C(=O)c2cccc3cccc(c23)C1=O)NO	90.6	n
CCn1c(SCc2nc3ccccc3c(=O)[nH]2)nnc1-c1ccc(Cl)cc1	x	n
C=CCn1c(=S)sc2c(Sc3nnc(-c4ccco4)o3)ncnc21	73	n
COc1ccc(CN(C)C[C@@H]2Oc3ccc(NC(=O)Nc4cccc5ccccc45)cc3CC(=O)N([C@@H](C)CO)C[C@@H]2C)cc1	68.6	n
Cc1ccc(C)c(OCC(O)CN2CCN(CCO)CC2)c1 (stereo not drawn)	x	n
CC(=O)Oc1ccc2occ(C(=O)CCN(C)C)c2c1	n	n
O=C1C(c2c(O)[nH]c3ccccc23)=Nc2ccccc21	n	n
NC(=Nc1ccccc1)NC(=O)c1nc(Cl)c(N)nc1N	n	n
Cc1cc2c(C(C)C)c(O)c(O)c(C=O)c2c(O)c1-c1c(C)cc2c(C(C)C)c(O)c(O)c(C=O)c2c1O	68!	n
O=C(CSc1ccccn1)Nc1ccc(Cl)cc1	x	n
Cc1ccccc1-c1nnc(SCC(=O)Nc2cc(C(F)(F)F)ccc2N2CCOCC2)o1	x	n
Cc1c(C)c(C)c(CSc2ccccc2N)c(C)c1C	x	n
O=C1/C(=C/c2c[nH]c3ccccc23)CSc2ccccc21	x	n
C[C@@H]1CN([C@H](C)CO)C(=O)c2cc(NC(=O)Nc3ccc(C(F)(F)F)cc3)ccc2O[C@@H]1CN(C)Cc1ccc(C(F)(F)F)cc1	x	n
C[C@@H]1CN([C@@H](C)CO)C(=O)c2cc(NC(=O)Nc3ccc(C(F)(F)F)cc3)ccc2O[C@@H]1CN(C)Cc1ccc(C(F)(F)F)cc1	n	101.0
COc1ccc(-c2nc3ccccc3s2)cc1NC(=O)COc1ccc(Cl)cc1Cl	x	n
CN1C(=O)c2ccc(C(=O)Nc3ccc(OCC(=O)O)cc3)cc2C1=O	x	n
C[C@@H]1CN([C@H](C)CO)C(=O)Cc2cc(NC(=O)Cc3cn(C)c4ccccc34)ccc2O[C@H]1CN(C)C(=O)Nc1ccc(C(F)(F)F)cc1	83.4	n
COc1ccc(S(=O)(=O)Nc2cccc3c2O[C@H](CN(C)Cc2ccc(Cl)c(Cl)c2)[C@H](C)CN([C@@H](C)CO)C3=O)cc1	n	n
